Source: PubChem BioAssay AID720711 (National Center for Advancing Translational Sciences (NCATS), 2013)
Screen size: about 360,000 compounds; about 290 (0.081%) were called active. A call without a number means that no potency is given here. The sample holds actives, similar compounds and a random draw of the others, so the mix is not that of the screen. Calls come from the whole dose curve; as a rule, active = well fitted activation curve with a large enough effect; inconclusive = small, poorly fitted or top-dose-only effect; inactive = no such curve, though single readings can be large or run the other way.

Molecular target: Rap guanine nucleotide exchange factor 4 (Homo sapiens) (UniProt Q8WZA2)
Experiment: qHTS for Agonist of cAMP-regulated guanine nucleotide exchange factor 4 (EPAC2): primary screen; note: nearly all actives have a fitted effect of over 50% in size
Settings: biochemical qHTS; Potency: EPAC2 activation; series mostly up to 154 µM
Procedure, shortened: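 Readout is BODIPY fluorescence (480 nm excitation, 540 nm emission), which falls as labeled GDP is exchanged off Rap1B. EPAC2 at 100 nM acted on 250 nM RAP1B-BODIPY-GDP with 50 uM GDP present.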
Potency is the fitted concentration of half-maximal effect.

Chain of Rap guanine nucleotide exchange factor 4 (Homo sapiens) (Q8WZA2 whole entry, looked up): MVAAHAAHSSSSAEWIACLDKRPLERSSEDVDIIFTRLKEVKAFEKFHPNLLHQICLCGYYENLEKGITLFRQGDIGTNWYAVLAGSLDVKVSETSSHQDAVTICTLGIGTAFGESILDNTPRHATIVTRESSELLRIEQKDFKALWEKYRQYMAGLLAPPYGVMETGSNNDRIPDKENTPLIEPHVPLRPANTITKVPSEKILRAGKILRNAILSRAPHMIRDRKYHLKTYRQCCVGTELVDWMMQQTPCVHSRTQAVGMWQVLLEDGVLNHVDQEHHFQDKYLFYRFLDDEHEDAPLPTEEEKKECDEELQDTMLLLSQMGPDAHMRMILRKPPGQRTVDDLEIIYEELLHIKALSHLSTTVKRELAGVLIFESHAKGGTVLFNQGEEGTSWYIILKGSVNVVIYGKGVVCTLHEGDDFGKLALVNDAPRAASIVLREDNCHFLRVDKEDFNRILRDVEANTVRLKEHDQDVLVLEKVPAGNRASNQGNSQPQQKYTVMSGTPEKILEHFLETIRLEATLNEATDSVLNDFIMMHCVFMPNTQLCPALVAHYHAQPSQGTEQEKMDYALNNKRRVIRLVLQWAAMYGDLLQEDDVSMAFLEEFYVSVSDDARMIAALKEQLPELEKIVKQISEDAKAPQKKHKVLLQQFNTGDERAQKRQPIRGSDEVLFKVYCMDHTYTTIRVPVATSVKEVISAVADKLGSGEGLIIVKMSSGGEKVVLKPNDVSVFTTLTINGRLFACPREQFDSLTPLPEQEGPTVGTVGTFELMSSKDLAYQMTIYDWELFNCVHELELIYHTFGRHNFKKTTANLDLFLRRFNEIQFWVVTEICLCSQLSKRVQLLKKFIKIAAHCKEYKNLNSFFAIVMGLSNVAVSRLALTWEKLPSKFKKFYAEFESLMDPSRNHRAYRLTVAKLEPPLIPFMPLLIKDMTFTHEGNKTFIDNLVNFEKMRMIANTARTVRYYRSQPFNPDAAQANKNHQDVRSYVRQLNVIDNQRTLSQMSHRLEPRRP

SMILES	Potency	activation
COCC(=O)N1CCc2ccc(NC(=O)c3ccccc3Cl)cc2C1	inactive	–
CCCCn1c(N)c(N(CCC(C)C)C(=O)c2ccc(COc3ccccc3)o2)c(=O)[nH]c1=O	inactive	–
CCOC(=O)N1CCC(C(N)=O)CC1	inactive	–
Cc1cccc(C2c3[nH]c4ccccc4c3CCN2C(=O)c2cc(-c3cccn3C)n[nH]2)n1 (configuration not stated)	inactive	–
CCCC(=O)NC(=S)Nc1ccc(CN2CCOCC2)cc1	inactive	–
COCc1cc(C)nc2sc(C(=O)NC3CCCCC3)c(N)c12	inactive	–
C=C1C(=O)OC2C1CCC(C)=CCCC1(C)OC21 (configuration not stated)	inactive	–
CCC(C(=O)NCCC(C)C)N(Cc1ccccc1Cl)C(=O)c1snc(C(N)=O)c1N (configuration not stated)	inactive	–
CCc1cc2c(=O)c(-c3ccon3)c(N)oc2cc1OC	inactive	–
CCOC(=O)/C(C#N)=C/c1ccc(N2CCCCC2)cc1	79.4 µM (active)	–
Cn1ncc(N2CCN(S(=O)(=O)c3ccc(Br)cc3)CC2)c(Cl)c1=O	inactive	–
COCCNc1nc2nonc2nc1N(C)Cc1ccc(C)cc1	inactive	–
CCCCN(C1CCS(=O)(=O)C1)S(=O)(=O)c1ccc(C(C)C)cc1 (configuration not stated)	inactive	–
NC1=NOC(=O)C1C1CCCCC1 (configuration not stated)	inactive	–
COCC1CCN(C(=O)CCc2nnc(C3(c4ccc(Cl)cc4)CCC3)o2)C1 (configuration not stated)	inactive	–
CCOC(=O)/C(C#N)=C\c1c(C)cc(C)c(COC(C)=O)c1C	inactive	–
NC(=O)C1CCN(C(=O)c2ccc3c(=O)n(Cc4cccc(Br)c4)c(=S)[nH]c3c2)CC1	inactive	–
C=CCNC(=O)CCCC(=O)NCC=C	inactive	–
COCCNC(=O)C1C(=O)Nc2ccccc2C(=O)N1c1ccc2c(c1)OCCO2 (configuration not stated)	inactive	–
C[n+]1ccc(/C=C/c2c[nH]c3ccccc23)cc1	100 µM (active)	–
CC1=C(C(=O)N(C(C)C)C(C)C)CC(CC(=O)NCC2CCCCC2)C(=O)N1Cc1ccccc1 (configuration not stated)	inactive	–
CCN(CC)c1ncnc2c1ncn2[C@H]1CN(Cc2cccs2)C[C@@H](CO)O1	inactive	–
CCOC(=O)[C@]12CCCC=C1N(CCC1=CCCCC1)C(=O)[C@H](CC(=O)N1CCCCC1)C2	inactive	–

SMILES	Potency	activation
Cc1ccc(C2(C(F)(F)F)N=C3Sc4cc(C)cc(C)c4N3C(=O)N2)cc1 (configuration not stated)	inactive	–
CN(Cc1nc2ccccc2c(=O)[nH]1)Cc1cc(=O)oc2ccc3ccccc3c12	inactive	–
Cc1occc1-c1nnc(SCC(=O)NC2(C#N)CCCC2)n1C	inactive	–
COc1cccc(NC(=O)CSc2nnc(Cc3ccc(OC)c(OC)c3)o2)c1	inactive	–
CC(C)CNC(=O)/C=C/C(=O)O	inactive	–
Nc1nnc(SCC(=O)OCc2ccc(Cl)c(Cl)c2)s1	inactive	–
COc1ccc(S(=O)(=O)NCC(c2ccco2)N2CCOCC2)cc1 (configuration not stated)	inactive	–
CCN(CC)C(=O)CSC(Nc1cccc(F)c1)=C(C#N)C#N	inactive	–
O=C(NC1(C(F)(F)F)N=C2SCCN2C1=O)c1ccco1 (configuration not stated)	inactive	–
COc1ccc(-c2nnc(SCC(=O)Nc3cccnc3Cl)n2C)cc1	inactive	–
CCCNC(=O)CCc1c(C)nc2c(c(C)nn2-c2ccccc2)c1C	inactive	–
Nc1ccc2nn(-c3ccc(Cl)cc3)nc2c1	inactive	–
CSc1cc(C)[nH]c(=O)n1	inactive	–
Cc1cc(C)cc(N(CC(=O)NCC2CCCO2)S(=O)(=O)c2c(C)noc2C)c1 (configuration not stated)	inactive	–
Cc1ccccc1C#CC1=CC(=O)CC(C)(C)C1	inactive	–
COc1cccc(N=c2oc3c(C)ncc(CO)c3cc2C(N)=O)c1	inactive	–
CCOC(=O)c1sc(NC(=O)C2CSC3(C)CCC(=O)N23)nc1C (configuration not stated)	inactive	–
COc1ccc(S(=O)(=O)N2CCCC(C(=O)Nc3ccc(NC(=O)c4ccccn4)cc3)C2)cc1 (configuration not stated)	inactive	–
CCc1ccccc1N(CC(=O)NCC1CCCO1)C(=O)CCC(=O)Nc1nccs1 (configuration not stated)	inactive	–
NC(=O)COc1ccc(NC(=O)c2ccccc2-c2ccccc2)cc1	inactive	–
CCCCc1nc2cc(C(=O)N3CCCCC3CCO)ccc2o1 (configuration not stated)	inactive	–
CCOC(=O)c1cc2n(c1N)-c1ccccc1C2=O	89.1 µM (active)	–
COc1ccccc1CNS(=O)(=O)c1cc2c3c(c1)CCC(=O)N3CCC2	inactive	–

SMILES	Potency	activation
Cn1c(=O)[nH]c(=O)c2c1[nH]c(=S)n2Cc1ccccc1	inactive	–
CCCNC(=S)NC1CC2CCCC(C1)N2CC(C)C (configuration not stated)	inactive	–
COc1ccc(/C=C(\C#N)C(=O)ONC2=NCCCCC2)cc1	inactive	–
COc1ccc(-n2nc(C(=O)NCC(=O)N3CCC(C(N)=O)CC3)c3ccccc3c2=O)cc1OC	inactive	–
O=C(CNC(c1ccccc1)c1ccccc1)Nc1ccc(F)cc1	inactive	–
COCC1CCN(C(=O)C2CCC(=O)N(CC3CCCCC3)C2)CC1 (configuration not stated)	inactive	–
Nc1ccccc1/C=N\N=C/c1ccccc1N	inactive	–
CC(C)C(NC(=O)OCc1ccccc1)C(=O)OCC(=O)N1C(C)CCCC1C (configuration not stated)	–	11.3% [at 15.6 µM, 100% = 6.5 mM cAMP response] (inactive)
O=C(O)CCCn1c(=O)c2cccn2c2ccc(F)cc21	inactive	–
O=C(COC(=O)C1CC2C=CC1C2)Nc1ccccc1 (configuration not stated)	inactive	–
CCNC(=O)N1CCN(S(=O)(=O)c2ccc3c(c2)OCCCO3)CC1	inactive	–
CCOc1ccccc1NC(=O)C1CCC(CNc2c(N3CCOCC3)c(=O)c2=O)CC1 (configuration not stated)	inactive	–
Cc1ccc(CNC(=O)c2ccc3c(c2)S(=O)(=O)c2ccccc2C3=O)cc1	inactive	–
Cc1ccc(CNC(=O)C2CCN(S(=O)(=O)c3ccc4nc5c(c(C(=O)O)c4c3)CC(C)CC5)CC2)cc1 (configuration not stated)	inactive	–
COc1cccc(C2CC(c3cccs3)=NN2C(=O)CSC2=NCCS2)c1OC (configuration not stated)	inactive	–
CCO[C@@H]1OC(C(=O)N2CCOCC2)=C[C@H](C)[C@H]1CCCO	inactive	–
CN(CC(=O)NCc1ccncc1)S(=O)(=O)c1ccc(Br)cc1	inactive	–
COc1ccccc1CNC(=O)CN1CCC(n2cnc3cc(F)ccc32)CC1	inactive	–
O=C(Nc1ccc(Br)cn1)C1CCN(S(=O)(=O)c2cccs2)CC1	inactive	–
CC1=C/C(=N\OS(=O)(=O)c2ccccc2)C=CC1=O	inactive	–
Cc1ccc(-c2nn(-c3ccccc3)cc2/C=C2\SC(=S)N(CCCCCC(=O)O)C2=O)o1	126 µM (active)	–
